Assay results as given in PubChem BioAssay (EPA / NIEHS).
Calls of active or inactive are those of the source. The calls were made as follows: active = hit-call score of the fitted dose curve at least 0.9, where 1 is the maximum; inactive = score below 0.9.

Assay: ATG_MRE_CIS: Attagene CIS-FACTORIAL HepG2 Assay for human Metal Responsive Element (MRE) (AID 2282954)
Conditions: HepG2 MRE cis-reporter transcription, Attagene multiplex; actives raise or lower the signal
Experimental: ATG_CIS is a cell-based, multiplexed-readout assay that uses HepG2, a human liver cell line, with measurements taken at 24 hours after chemical dosing in a 24-well plate.ATG_MRE_CIS is one of 52 assay component(s) measured or calculated from the ATG_CIS assay. It is designed to make measurements of mRNA induction, a form of inducible reporter, as detected with fluorescence intensity signals by Reverse transcription polymerase chain reaction (RT-PCR) and Capillary electrophoresis technology.Data from the assay component ATG_MRE_CIS was analyzed into 1 assay endpoint. This assay endpoint, ATG_MRE_CIS, was analyzed with bidirectional fitting relative to DMSO as the negative control and baseline of activity. Using a type of inducible reporter, measures of mRNA for gain or loss-of-signal activity can be used to understand the reporter gene at the transcription factor-level as they relate to the gene MTF1. Furthermore, this assay endpoint can be referred to as a primary readout, because this assay has produced multiple assay endpoints where this one serves a reporter gene function. To generalize the intended target to other relatable targets, this assay endpoint is annotated to the dna binding intended target family, where the subfamily is zinc finger.
Human liver HepG2 cells are transiently transfected with multiple reporter transcription units (MRTUs) in 6-well plates using FuGene 6 reagent (Roche; 3 ml FuGene/1 mg DNA). The MRTU constructs are regulated by a cis-regulating element (promoter). […] A major difference between the CIS and TRANS system is that in CIS activities of endogenous TFs are measured, whereas the TRANS assay evaluates changes in activities of exogenous, chimeric NR-Gal4 proteins. […] At the end of 24 hour incubation, total RNA was isolated using TriZol reagent (Invitrogen). The isolated RNA is then reverse-transcribed using oligo(dT) primer and Mo-MLV reverse transcriptase (Invitrogen) with DNAse I (Ambion) treatment for 30 min. The one-tenth of the produced cDNA was amplified by PCR using Taq DNA polymerase (Invitrogen) and two reporter sequence-specific primers. The PCR products were fluorescently labeled by primer extension with 6-arboxyfluorescein (6-FAM) 5'-labeled reporter sequence-specific primer (2 min at 95 C, 20 s at 68 C and 10 min at 72 C) and these products were digested with 5U of HpaI (New England Biolabs) for 2h at 37 C. The fragments were purified using Qiaquick PCR columns (Qiagen), analyzed on an ABI 3130xL genetic analyzer (Applied Biosystems) with peak positions identified by using a set of X-rhodamine (ROX)-labeled MapMarker1000 molecular weight standards (BioVentures). The raw capillary electrophoresis data was processed using Attagraph software (Attagene).
In the case of O=C(O)c1cccc(C[C@@H]2COc3ccc(OCc4nc5cc(F)ccc5s4)cc3[C@@H]2O)c1, the AC50 was 154 µM (active).
For OCCOCCOCCO, the outcome was “inactive”.
In the case of C=CCc1cc(S(=O)(=O)c2ccc(O)c(CC=C)c2)ccc1O, the AC50 was 47 µM (active).
With C=CN1CCCC1=O the outcome was “inactive”.
With CCCCC(CC)C(=O)OCCOCCOCCOC(=O)C(CC)CCCC (stereo not given) the outcome was “inactive”.
For CC(C)C(=O)Nc1ccc([N+](=O)[O-])c(C(F)(F)F)c1, the AC50 was 100 µM (active).
With CCCC(CCC)C(=O)O the outcome was “inactive”.
For OC[C@H]1O[C@@H]2O[C@H]3[C@H](O)[C@@H](O)[C@@H](O[C@H]4[C@H](O)[C@@H](O)[C@@H](O[C@H]5[C@H](O)[C@@H](O)[C@@H](O[C@H]6[C@H](O)[C@@H](O)[C@@H](O[C@H]7[C@H](O)[C@@H](O)[C@@H](O[C@H]1[C@H](O)[C@H]2O)O[C@@H]7CO)O[C@@H]6CO)O[C@@H]5CO)O[C@@H]4CO)O[C@@H]3CO, the outcome was “inactive”.
For S=P(N1CC1)(N1CC1)N1CC1, the outcome was “inactive”.
With CCCCCCCCCC the outcome was “inactive”.
For CC(C)CCCCCCOC(=O)C1CCCCC1C(=O)OCCCCCCC(C)C (stereo not given), the outcome was “inactive”.
With O=S1(=O)CCCO1 the outcome was “inactive”.
With O=c1[nH]cnc2c1ncn2[C@H]1CC[C@@H](CO)O1 the outcome was “inactive”.
With Cn1c(=O)c2[nH]cnc2n(C)c1=O the outcome was “inactive”.
In the case of Nc1ccn([C@@H]2O[C@H](CO)[C@@H](O)[C@@H]2O)c(=O)n1, the outcome was “inactive”.
For OCC(CO)(CO)CO, the outcome was “inactive”.
For Cn1cc[nH]c1=S, the outcome was “inactive”.
With NC(=O)N(O)[C@@H]1COc2cc(OCc3ccccc3)ccc21 the outcome was “inactive”.
For CCCc1ccccc1, the outcome was “inactive”.
With O=C(N[C@H](CO)[C@H](O)c1ccc([N+](=O)[O-])cc1)C(Cl)Cl the outcome was “inactive”.
With O=C(O)CO the outcome was “inactive”.
In the case of CCCOc1ccc(S(=O)(=O)N2CCN(CC)CC2)cc1-c1nc2c(CC)n(Cc3ccccn3)nc2c(=O)[nH]1, the AC50 was 34.8 µM (active).
In the case of CCCCCCCC1CCC(=O)O1 (stereo not given), the outcome was “inactive”.
With CCCCCCCCN(C)C the outcome was “inactive”.
With O=S(=O)(O)CCC(F)(F)C(F)(F)C(F)(F)C(F)(F)C(F)(F)C(F)(F)F the outcome was “inactive”.
For C[Si](C)(C)C(F)(F)C(F)(F)C(F)(F)F, the outcome was “inactive”.
For CC(=O)c1ccccc1, the outcome was “inactive”.
For Cc1nccn1-c1ccc(Sc2cccc(C3(C(N)=O)CCOCC3)c2)cc1, the AC50 was 6.89 µM (active).
In the case of CCCCCCCCCCCCCCCCOS(=O)(=O)O, the AC50 was 25.4 µM (active).
For NC(=O)N1c2ccccc2C=Cc2ccccc21, the outcome was “inactive”.
For COS(C)(=O)=O, the outcome was “inactive”.
For CCOC(N)=O, the outcome was “inactive”.
With CCCCCCCCCCCCCCO the outcome was “inactive”.
With O=C(NO)C1(NS(=O)(=O)c2ccc(Oc3ccc(F)cc3)cc2)CCOCC1 the outcome was “inactive”.
For O=C(O)c1ccc2c(c1)nc(C(=O)NC1CCN(C3CC3)CC1)n2Cc1cc(-c2ccc(Cl)s2)on1, the outcome was “inactive”.
In the case of O=C(Cl)C(F)(F)C(F)(F)C(F)(F)C(=O)Cl, the outcome was “inactive”.
With NCC(F)(F)C(F)(F)C(F)(F)C(F)(F)F the outcome was “inactive”.
With CCCCCCCC/C=C\CCCCCCCC(=O)OC[C@@H](O)[C@H]1OC[C@H](O)[C@H]1O the outcome was “inactive”.
For CC(C)CC(C)O (stereo not given), the outcome was “inactive”.
With Cc1nc(-c2ccccn2)ncc1C(=O)Nn1cc(C)c2cc(F)ccc21 the outcome was “inactive”.
